Data published in PubChem BioAssay AID1851 (National Center for Advancing Translational Sciences (NCATS), 2009).
About 4,000 (25%) of roughly 16,000 compounds were called active. Roughly 26% stayed inconclusive and do not appear here. Calls come from the whole dose curve; as a rule, active = well fitted curve in the direction sought with a large enough effect; inconclusive = small, poorly fitted or top-dose-only effect, or effect the other way; inactive = no such curve, though single readings can be large or run the other way. A selection follows.

What follows are compounds tested against Cytochrome P450 2C9 (Homo sapiens) (UniProt P11712) (assay: Cytochrome panel assay with activity outcomes). Conditions: recombinant CYP, pro-luciferin dealkylation, luminescence, p450-cyp2c9; series mostly up to 57.1 µM; activity, negative = inhibition: at the top concentration.
% is set by controls: 0 for no effect and ±100 for the full control effect.

Sequence of Cytochrome P450 2C9 (Homo sapiens) (P11712 whole entry, looked up): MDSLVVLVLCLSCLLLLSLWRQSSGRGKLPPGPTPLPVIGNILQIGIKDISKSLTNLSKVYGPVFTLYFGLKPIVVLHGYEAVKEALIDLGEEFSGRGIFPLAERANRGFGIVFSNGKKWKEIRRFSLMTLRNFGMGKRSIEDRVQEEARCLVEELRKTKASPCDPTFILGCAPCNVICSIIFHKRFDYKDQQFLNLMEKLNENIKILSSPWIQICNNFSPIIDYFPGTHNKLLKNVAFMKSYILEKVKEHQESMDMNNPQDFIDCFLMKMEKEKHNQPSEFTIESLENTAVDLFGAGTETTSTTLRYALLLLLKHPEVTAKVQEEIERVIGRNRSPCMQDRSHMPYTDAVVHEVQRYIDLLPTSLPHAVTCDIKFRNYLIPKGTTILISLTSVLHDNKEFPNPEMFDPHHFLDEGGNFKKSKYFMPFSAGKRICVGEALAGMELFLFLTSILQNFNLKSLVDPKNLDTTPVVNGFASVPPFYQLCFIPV

Row | SMILES | activity, negative = inhibition | AC50
1 | Cc1oc(-c2cccs2)[n+]([O-])c1C | -17.3% (inactive) | –
2 | CCS(=O)(=O)N1CCC(C(=O)NCCN2CCN(Cc3ccccc3)CC2)CC1 | 11.7% (inactive) | –
3 | CCN(CC)CCCN(Cc1cc2ccc(C)c(C)c2[nH]c1=O)C(=O)NC1CCCCC1 | 15.3% (inactive) | –
4 | O=C(c1ccc(F)cc1)C1CCN(CCCCc2ccccc2)CC1 | 7.51% (inactive) | –
5 | Cc1[nH]n2c(=O)c3c(nc2c1-c1cccc2ccccc12)CCC3 | – | 5.62 µM (active)
6 | Clc1ccc(C(c2nnnn2C2CCCC2)N2CCN(Cc3ccncc3)CC2)cc1 (stereo not drawn) | – | 1.12 µM (active)
7 | NS(=O)(=O)c1nc(S(=O)(=O)O)c2[nH]cnc2n1 | -8.54% [at 11.4 µM] (inactive) | –
8 | CCOCc1cnc(C)nc1NCC(=O)c1c(C)[nH]c2ccccc12 | 2.81% (inactive) | –
9 | CCN(C1CCCCC1)S(=O)(=O)c1ccc(S(=O)(=O)NCc2ccncc2)cc1 | – | 0.0398 µM (active)
10 | COc1ccc(-c2cc(CNC(C)=O)on2)cc1 | -18.3% (inactive) | –
11 | CCOc1ccc(C(=O)CCC(=O)O)cc1 | 13.4% (inactive) | –
12 | COc1ccc2[nH]cc(CCNc3ncncc3-c3ccccc3Cl)c2c1 | – | 0.2 µM (active)
13 | O=C(Nc1ccccc1)N1CCCC2(CCNCC2)C1 | -8.65% (inactive) | –
14 | COc1cccc(-c2ccc3ncnc(N4CCN(C)CC4)c3c2)c1 | -5.64% [at 2.29 µM] (inactive) | –
15 | NC(=O)C1CCN(C(=O)CN2C(=O)c3ccccc3S2(=O)=O)CC1 | 1.61% (inactive) | –
16 | CC(C)Cn1c(-c2ccc(Cl)cc2)cnc1SCC(=O)N1CCOCC1 | – | 14.1 µM (active)
17 | CC(C(=O)NC1CCCC1)N(C(=O)c1ccc(-c2ccccc2)[nH]1)c1ccccc1F (stereo not drawn) | – | 5.01 µM (active)
18 | CCc1ccc(N/C(SCc2ccccc2C)=C(/C#N)C(=O)NCc2ccco2)cc1 | – | 3.16 µM (active)
19 | CC(=O)ON(C(C)=O)S(=O)(=O)c1ccc(Cl)cc1 | -9.68% (inactive) | –
20 | CC(C)(C)C(=O)NC(=C(Cl)Cl)P(=O)(O)O | -19.5% (inactive) | –
21 | Cc1[nH]n2c(=O)c(C#N)c(-c3ccccc3)nc2c1-c1ccccc1 | – | 11.2 µM (active)
22 | COc1ccc(CNc2cc(-c3cccnc3)ncn2)c(OC)c1 | 17.1% [at 2.29 µM] (inactive) | –
23 | CN(Cc1ccco1)c1ccnc(-c2ccccc2C(F)(F)F)n1 | -4.94% [at 2.29 µM] (inactive) | –
24 | FC(F)(F)c1ccccc1-n1ccnc1 | -3.84% (inactive) | –
25 | COCCn1c(=O)c(-c2cccc(C#N)c2)nc2cnc(N(C)C)nc21 | -1.58% (inactive) | –

Row | SMILES | activity, negative = inhibition | AC50
26 | C[C@@H](c1ccccc1)N1C(=O)[C@@H]2[C@H]3C(=CC[C@H]2C1=O)C(=O)[C@H]1O[C@H]1[C@H]3O | -6.91% [at 11.4 µM] (inactive) | –
27 | CC1=NN(c2ccc(F)cc2)C(=O)C1C(c1cccc(O)c1)c1c(C)[nH]n(-c2ccc(F)cc2)c1=O (stereo not drawn) | – | 4.47 µM (active)
28 | Nc1nc2c(c(=O)[nH]1)CN(CCCN1CCOCC1)CN2 | 11% [at 11.4 µM] (inactive) | –
29 | O=C1CCC[C@@H](C(C(=O)OCc2ccccc2)C(=O)OCc2ccccc2)C1 | – | 3.16 µM (active)
30 | CC(SCc1cn2cc(Cl)ccc2n1)C(=O)O (stereo not drawn) | -37.7% (inactive) | –
31 | CNc1nc(-c2ccccc2C)nc2ccccc12 | 24.9% [at 2.29 µM] (inactive) | –
32 | Nc1[nH]n2c(=O)cc(-c3ccccc3)nc2c1N=Nc1ccccc1 | – | 15.8 µM (active)
33 | CC(=O)C1=C(NC(=O)c2ccc(F)cc2)CC2C1C2(C)C (stereo not drawn) | – | 3.55 µM (active)
34 | CCC(CC)c1nnc(NC(=O)c2cccc(S(=O)(=O)N3CCc4ccccc43)c2)s1 | – | 1.58 µM (active)
35 | Cc1ccccc1-c1cncnc1Nc1ccc(F)cc1 | -14.2% [at 2.29 µM] (inactive) | –
36 | c1ccc(-c2cccc(N3CC[C@@]4(CCCNC4)C3)c2)cc1 | -21.2% (inactive) | –
37 | C[C@@H](C(=O)Nc1ccc2ccccc2c1)[C@@H]1C[C@@]1(C)[C@@H](NC(=O)c1cnccn1)c1ccccc1 | – | 0.0631 µM (active)
38 | O=C(Nc1cccc(C(F)(F)F)c1)c1ccc(Cn2cc(Br)cn2)o1 | – | 8.91 µM (active)
39 | COc1ccccc1CCn1c(=O)c(-c2cccc(Cl)c2)nc2cncnc21 | – | 1 µM (active)
40 | O=C(O)[C@@H]1CS[C@@]2(CCCN(Cc3ccccc3)C2)N1 | 15.9% [at 11.4 µM] (inactive) | –
41 | CSC(=NC#N)N1CCN(c2ccc(Cl)cc2)CC1 | – | 5.01 µM (active)
42 | COC(=O)N1CCC2(CC1)CN(c1ccncc1)C2 | 0.0576% (inactive) | –
43 | COc1ncc2nc(-c3cccs3)c(=O)n(-c3ccccc3)c2n1 | -3.19% (inactive) | –
44 | Cc1ccc(C(=O)NNC(=S)NC(=O)c2ccc(Cl)cc2)cc1 | – | 2 µM (active)
45 | COc1cccc(-c2nnc3sc(-c4ccc(C)cc4)nn23)c1 | – | 10 µM (active)
46 | CN(C)c1ccc(-c2nccc(NCc3cccs3)n2)cc1 | -21.1% [at 2.29 µM] (inactive) | –
47 | COc1cccc(Cn2c(=O)c(-c3cccs3)nc3cncnc32)c1 | – | 2.51 µM (active)
48 | Cc1ccccc1NS(=O)(=O)c1ccc2[nH]cc(C(=O)N(C)Cc3ccco3)c(=O)c2c1 | – | 12.6 µM (active)
49 | CC(=O)OCC(=O)[C@@]1(O)CC[C@@H]2[C@H]3CCC4=CC(=O)C=C[C@]4(C)[C@]3(F)[C@@H](O)C[C@@]21C | -6.12% [at 25.6 µM] (inactive) | –
50 | CC(C)C(=O)N[C@@H]1CCCN1C(=O)/C=C\c1ccccc1 | -11.6% [at 11.4 µM] (inactive) | –

Row | SMILES | activity, negative = inhibition | AC50
51 | CC(=O)OCC(=O)[C@@]1(OC(C)=O)[C@H](C)C[C@H]2[C@@H]3C[C@H](F)C4=CC(=O)C=C[C@@]4(C)[C@]3(F)[C@H](O)C[C@@]21C | -50.1% [at 25.6 µM] (inactive) | –
52 | CCc1noc(N)c1C(=O)Nc1ccc(F)c(Cl)c1 | – | 14.1 µM (active)
53 | Nc1nc(Br)c2c(F)cccc2c1-c1ccc(F)cc1 | – | 2.51 µM (active)
54 | N#Cc1cccc(-c2nc(N3CCNCC3)c3ccccc3n2)c1 | 11.8% [at 2.29 µM] (inactive) | –
55 | CC(C)N=C(Nc1ccc(Cl)cc1)c1cccnc1 | -21.8% (inactive) | –
56 | COc1ccc2c(c1)c(CC(=O)O)c(C)n2C(=O)c1ccc(Cl)cc1 | 6.09% (inactive) | –
57 | Cn1c(CNC(=O)Nc2ccccc2)nnc1SCc1ccccc1 | – | 8.91 µM (active)
58 | CO[C@@H]1COC(=O)[C@H](C)NC(=O)C/C=C\[C@@H](C)[C@@H](NS(=O)(=O)c2ccc(C)cc2)COC(=O)C/C=C\[C@@H]1C | -0.567% [at 11.4 µM] (inactive) | –
59 | CCN1C(=O)[C@H]2[C@H]3[C@H](O)[C@H](O)C/C(=N/NC(=O)OCc4ccccc4)[C@@H]3CC[C@@H]2C1=O | -4.03% [at 11.4 µM] (inactive) | –
60 | COC(=O)N1CCC[C@@]2(CCN(C(=O)Nc3cccc(C#N)c3)C2)C1 | -0.0277% (inactive) | –
61 | COc1ccc2oc(=O)c(NC(=O)C3CCCCC3)cc2c1 | -3.66% (inactive) | –
62 | O=C(O)c1cc(=O)c2c(OCC(O)COc3cccc4oc(C(=O)O)cc(=O)c34)cccc2o1 | 10.9% [at 25.6 µM] (inactive) | –
63 | COC(=O)c1sccc1-c1ccc(C(=O)Nc2cccnc2)o1 | – | 5.01 µM (active)
64 | COc1ccccc1CNc1nc(-c2ccccc2CN(C)C)nc2ccccc12 | 5.51% [at 2.29 µM] (inactive) | –
65 | COc1ccccc1CNc1ccnc(-c2ccc(N(C)C)cc2)n1 | -19.9% [at 2.29 µM] (inactive) | –
66 | CNC(=O)c1sc(-c2cccnc2)nc1C | -12.4% (inactive) | –
67 | CC1(C)CC2(CCO1)OC(=O)CC2C(=O)NCCc1ccccc1 (stereo not drawn) | -10.6% (inactive) | –
68 | Fc1cccc(F)c1C(Nc1nncs1)Nc1nncs1 | -6.71% [at 11.4 µM] (inactive) | –
69 | Cc1nc2cnc(Nc3ccccc3)nc2n(Cc2cccs2)c1=O | -13% (inactive) | –
70 | O=C(Cc1ccccc1)Nc1nc2ccc(Cl)cc2c2nc(-c3ccco3)nn12 | – | 3.16 µM (active)
71 | CS(=O)(=O)N1CCN(c2ccc([N+](=O)[O-])c(NCc3ccccc3)c2)CC1 | – | 12.6 µM (active)
72 | CCCC(=O)Nc1nnc(CCN2CCCCC2)s1 | -3.62% (inactive) | –
73 | Cc1cc2ncn(/N=C/c3ccc([N+](=O)[O-])o3)c2cc1C | -25.5% (inactive) | –
74 | O=C(c1ccco1)N1CCC2(CC1)CN(Cc1cc(C(F)(F)F)cc(C(F)(F)F)c1)C2 | -15.8% (inactive) | –
75 | Cc1c(C(=O)NN2CCOCC2)nn(-c2ccc(Cl)cc2Cl)c1-c1ccc(I)cc1 | – | 6.31 µM (active)

Row | SMILES | activity, negative = inhibition | AC50
76 | COC(=O)[C@@]1(Cc2ccc(F)cc2)[C@H]2c3cc(C(=O)N4CCCC4)n(Cc4ccc(C)o4)c3C[C@H]2CN1C(=O)c1ccccc1 | – | 3.98 µM (active)
77 | CC(=O)N1CCN(S(=O)(=O)c2ccccc2)C1c1ccccc1 (stereo not drawn) | -23.8% (inactive) | –
78 | CCc1c(C)nc2ncnn2c1NCCc1ccc(OC)cc1 | – | 1.58 µM (active)
79 | O=C(Nc1cccc(F)c1)N1CCCC2(CCN(C(=O)c3cnccn3)CC2)C1 | -11.9% (inactive) | –
80 | CCOC(=O)N1CCC(NC(=O)CCC(=O)N2CCOc3ccccc32)CC1 | -15.9% (inactive) | –
81 | COc1cccc(Cn2c(=O)c(-c3cccc(C#N)c3)nc3cnc(OC)nc32)c1 | – | 12.6 µM (active)
82 | COc1ccc(C[C@@H]2C(=O)N[C@H](C)C(=O)N(C)[C@@H]3Cc4ccc(cc4)Oc4cc(ccc4O)C[C@H](C(=O)N[C@@H](C)C(=O)N[C@H](C)C(=O)N2C)N(C)C3=O)cc1 | 3.77% [at 11.4 µM] (inactive) | –
83 | CC(=O)OC[C@H]1O[C@@H](O/N=C(\C)CCC(=O)OC[C@@H]2O[C@H](C#Cc3ccccc3)C=C[C@@H]2Oc2ccc(C)cc2)[C@H](OC(C)=O)[C@@H](OC(C)=O)[C@H]1OC(C)=O | -6.45% [at 11.4 µM] (inactive) | –
84 | CC(NC(=O)c1cccc(F)c1)C(c1cccs1)N1CCN(C)CC1 (stereo not drawn) | -13% (inactive) | –
85 | O=C(O)CC[C@]1(C(=O)O)CCC(=O)c2ccccc21 | -1.2% [at 11.4 µM] (inactive) | –
86 | Brc1cc2c(cc1/C=N/Nc1nc(N3CCCC3)nc(N3CCOCC3)n1)OCO2 | – | 7.08 µM (active)
87 | COc1cccc(Cn2c(=O)cnc3cnc(Nc4cccc(OC)c4)nc32)c1 | – | 2 µM (active)
88 | O=C(O)CCC(=O)CCC(=O)c1ccccc1 | 5.67% (inactive) | –
89 | N#CCCn1c(=O)c(-c2cc(F)cc(F)c2)nc2cnc(N3CCOCC3)nc21 | 15.9% (inactive) | –
90 | CCOC(=O)C(C(=O)NCc1ccc(C)cc1)c1ncc(C(F)(F)F)cc1Cl (stereo not drawn) | 10.8% (inactive) | –
91 | Cc1cn([C@H]2C[C@H](O)[C@@H](COC(N)=O)O2)c(=O)[nH]c1=O | 18.3% [at 11.4 µM] (inactive) | –
92 | CCOC(=O)c1cc(-c2ccc(Cl)cc2)nc2c1c(C)nn2CCC#N | – | 10 µM (active)
93 | N[C@H](Cn1ccc(=O)n(Cc2ccccc2C(=O)O)c1=O)C(=O)O | 4.53% (inactive) | –
94 | O=C(Oc1ccccc1)N1CCC2(CC1)CCN(c1ccccc1)CC2 | -25.2% (inactive) | –
95 | O=c1cnc2cnc(Oc3cccc(Cl)c3)nc2n1Cc1ccc(F)cc1 | – | 7.94 µM (active)
96 | CCN(CC)CCC(=O)Nc1ccc2c(c1)N(C(=O)CN(CC)CC)c1ccccc1CC2 | -22.5% (inactive) | –
97 | CCCCOc1ccc(/C=C/C(=O)NCCc2nc3ccccc3[nH]2)cc1 | – | 6.31 µM (active)
98 | CCOc1cc(S(=O)(=O)N(Cc2ccccc2)Cc2ccccc2)c(OCC)cc1-n1cnnn1 | – | 7.94 µM (active)
